CBX7 inh: inhibitors of human CBX7 binding to H3K27me3 peptide; AlphaScreen His6-CBX7 / biotin-H3K27me3 peptide binding; active compounds read low; normalised signal (fraction of DMSO) (concentration not given with the values); AID 1224903; O95931; 1.1% of 66,000 active; in the data active means normalised signal below about 0.5
Target sequence (O95931 whole entry, looked up): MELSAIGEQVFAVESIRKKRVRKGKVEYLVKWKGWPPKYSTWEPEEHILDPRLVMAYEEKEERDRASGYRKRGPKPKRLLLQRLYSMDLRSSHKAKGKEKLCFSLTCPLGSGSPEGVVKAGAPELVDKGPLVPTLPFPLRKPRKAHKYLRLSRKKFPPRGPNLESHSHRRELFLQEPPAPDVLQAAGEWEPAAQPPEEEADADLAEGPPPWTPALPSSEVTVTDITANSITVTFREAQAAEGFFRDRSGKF
Numbers stand for hits; i = inactive. The entries come from a sample that favours hits as a whole.

SMILES | CBX7 inh
COc1ccc(-c2csc(Nc3cccc(O)c3)n2)cc1OC | i
CCCCNC(=O)c1ccc2nc(-c3ccco3)c(-c3ccco3)nc2c1 | i
COc1ccc(OCC(=O)Nc2ccc(-c3nc4ccc(C)cc4s3)cc2)cc1 | i
Cc1ccc(C)c(CN2C(=O)c3ccccc3S(=O)(=O)c3ccc(C(=O)NCc4cccnc4)cc32)c1 | i
Cc1cc(NCc2ccc(F)cc2Cl)n2ncnc2n1 | i
Cc1ccccc1Nc1c(-c2ccccc2)nc2cccc(C)n12 | i
O=C(COc1ccc(Cl)cc1)Nc1c2c(nn1-c1ccc(Cl)cc1)CS(=O)(=O)C2 | i
COc1ccc(-c2nc(-c3cccc4ccccc34)[nH]c2-c2ccc(OC)cc2)cc1 | i
Cc1ccc(C)c(NC(=O)C(CC(C)C)NS(=O)(=O)c2ccc3nc(C)sc3c2)c1 (stereo unspecified) | i
COc1ccc(CNc2sc3c(c2C(=O)Nc2ccc(OC)cc2OC)CCC3)cc1 | i
Cc1ccc2nc(-c3ccccn3)c(NC3CCCC3)n2c1 | 0.12
COc1ccc(NC(=O)c2c(NCc3cccnc3)sc3c2CCCC3)c(OC)c1 | 0.307
Cc1cccc(Oc2nnc(-c3ccc(Cl)cc3)c3ccccc23)c1 | i
CC(C)NCC(=O)Nc1c2c(nc3c1CCC3)CCCC2 | i
CCOC(=O)N1CCN(C(=O)Cn2nc(Cc3ccncc3)c3ccccc3c2=O)CC1 | i
O=C(c1cnc(N2CCN(c3ncccn3)CC2)c2ccccc12)N1CCCCCC1 | i
N#Cc1nc(COc2cccc(Cl)c2)oc1N1CCCCC1 | i
COc1ccc(C2C(C(=O)Nc3ccc(F)cc3F)c3ccccc3C(=O)N2C)cc1OC (stereo unspecified) | i
Cc1ccc(Cn2cc(CCC(=O)NCc3cccnc3)c3ccccc32)cc1 | 0.26
CCCCN(CC)S(=O)(=O)c1ccc(C(=O)Nc2nnc(C3CC3)o2)cc1 | 0.037
COC(=O)c1c[nH]n2c(NCCc3ccccc3)c(-c3ccc(F)cc3)nc12 | i
NC(=O)c1oc2ccccc2c1NC(=O)c1ccc(S(=O)(=O)N2CCCc3ccccc32)cc1 | i
CCc1nnc(NC(=O)c2ccc(S(=O)(=O)N(C)C3CCCCC3)cc2)o1 | 0.0649
O=C(NCCCc1ccccc1)C1CCN(c2nc3ccccc3[nH]2)CC1 | i
CCOc1ccc2nc(N3CCCC(C(=O)Nc4c(C)cccc4C)C3)sc2c1 (stereo unspecified) | i
SMILES | CBX7 inh
CCN(CC)S(=O)(=O)c1ccc(C(=O)Nc2nnc(-c3ccc(Cl)s3)o2)cc1 | i
Cc1c(NC(=O)c2ncn[nH]2)cccc1-c1nc2ccccc2s1 | 0.18
Cc1ccccc1NCc1nc2ccccc2n1C | i
COc1ccc(Cn2c(-c3ccccc3)c(-c3ccccc3)c3c(=O)[nH]cnc32)cc1 | i
CCC(=O)N1CCc2cc(S(=O)(=O)N(CC(C)C)CC(C)C)ccc21 | i
C=CCN(CC=C)S(=O)(=O)c1ccc(C(=O)Nc2nnc(C3CC3)o2)cc1 | 0.00398
Cc1ccn2c(Nc3ccc4c(c3)OCO4)c(-c3ccccn3)nc2c1 | 0.034
CCOC(=O)c1c(-c2ccc(Cl)cc2)csc1NC(=O)C1COc2ccccc2O1 (stereo unspecified) | i
COc1ccc(OC)c(NC(=O)c2c(NCc3cccnc3)sc3c2CCC(C)C3)c1 (stereo unspecified) | i
CCOC(=O)c1cnc2c(OC)cccc2c1N1CCC(C)CC1 | i
O=C(NCc1ccccc1Cl)c1cc(-c2ccncc2)nc2ccccc12 | i
O=C(Nc1nnc(-c2ccccc2)s1)c1ccc(S(=O)(=O)N2CCOCC2)cc1 | i
CCOc1ccccc1NC(=O)c1c(NCc2ccncc2)sc2c1CCC(C)C2 (stereo unspecified) | i
CCN(Cc1ccccc1)S(=O)(=O)c1ccc(C(=O)Nc2nnc(-c3cccc(OC)c3)o2)cc1 | i
COc1ccccc1N1CCN(Cc2nc(-c3ccccc3)no2)CC1 | i
COc1ccc(Nc2cc(C(=O)N3CCN(c4ccccc4)CC3)c3ccccc3n2)c(OC)c1 | i
COc1ccc(-c2nc3ccccn3c2Nc2ccc3c(c2)OCCO3)cc1 | i
CC(CCc1ccccc1)NC(=O)Cc1c(C(=O)O)[nH]c2ccccc12 (stereo unspecified) | i
CCOc1ccccc1NC(=O)c1cn(CC)c(=O)c2cc(OC)c(OC)cc12 | i
N#Cc1nc(COc2ccccc2F)oc1N1CCN(c2ccccc2)CC1 | 0.48
COc1ccc(NC(=O)CSc2nc3ccccc3nc2Cc2ccc(F)cc2)cc1OC | i
Cc1ccc(NC(=O)C(CC(C)C)N2C(=O)c3ccccc3C2=O)cc1 (stereo unspecified) | i
CN(Cc1ccccc1)S(=O)(=O)c1ccc(C(=O)Nc2nnc(C3CC3)o2)cc1 | i
COc1ccc(N2CCN(c3oc(COc4ccc(C)cc4)nc3C#N)CC2)cc1 | 0.485
Cc1ccn2c(Nc3ccc4c(c3)OCO4)c(-c3ccsc3)nc2c1 | i
SMILES | CBX7 inh
COC(=O)c1ccc(Nc2nc(N3CCN(C)CC3)c3ccccc3n2)cc1 | i
COC(=O)c1ccc(NC(=O)C(=O)c2c(-c3ccccc3)cc3ccccn23)cc1 | i
COc1ccc(-c2cn3c(C)c(C(=O)NC4CCCCC4)sc3n2)cc1 | i
Brc1ccc(OCc2ccccc2)c2ncccc12 | i
O=C(Nc1nc2ccc(F)cc2s1)c1ccc(S(=O)(=O)N2CCCCC2)cc1 | i
CCOC(=O)N1CCc2c(sc(NCc3cccs3)c2C(=O)Nc2cc(OC)ccc2OC)C1 | 0.47
CCOC(=O)c1c(NC(=O)COc2ccc(Br)cc2)sc2c1CCC(C)C2 (stereo unspecified) | i
CCOC(=O)c1cnc2c(OC)cccc2c1NCc1ccccc1OC | i
C=CCn1c(SCc2cc(F)ccc2F)nc2cc(C(=O)N3CCC(C(N)=O)CC3)ccc2c1=O | i
Cc1cccc(C)c1Nc1c(-c2ccsc2)nc2ncccn12 | i
Cc1ccccc1Nc1c(-c2ccc(N(C)C)cc2)nc2cccc(C)n12 | 0.465
COc1ccccc1CNc1nc(-c2ccccc2F)nc2ccccc12 | 0.323
Cc1ccc(Nc2c(-c3ccc(N4CCOCC4)cc3)nc3ccccn23)cc1 | i
Cc1ccccc1OCc1nc(C#N)c(N2CCN(c3ccccc3)CC2)o1 | 0.42
Cc1cccn2c(Nc3ccc4c(c3)OCCO4)c(-c3ccsc3)nc12 | i
N#Cc1ccc(NC(=O)c2cc(-c3ccc(O)cc3)on2)cc1 | i
Cc1ccc2c(c1)N(CC(=O)NCCN1CCCCCC1)C(=O)CO2 | i
COc1ccc(CN2C(=O)c3cccnc3C2Nc2ccc(Br)cc2F)cc1 (stereo unspecified) | 0.19
O=C1CN(C(=O)COc2ccccc2)C(c2ccccc2)c2cc(Cl)ccc2N1 (stereo unspecified) | i
CCOC(=O)c1cnc2ccc(OC)cc2c1Nc1ccc2c(c1)OCCO2 | 0.47
O=C(C1CCCN1S(=O)(=O)c1cccc2cccnc12)N1CC=C(c2ccccc2)CC1 (stereo unspecified) | i
O=C(Nc1ccc2oc(-c3ccccc3Cl)nc2c1)c1ccc(F)cc1 | i
COC(=O)c1c[nH]n2c(NC3CCCCCC3)c(-c3ccc(Cl)cc3)nc12 | i
CCn1cnc2cc(NC(=O)c3ccccc3)ccc21 | i
O=C1Nc2cc(Cl)ccc2Oc2cc([N+](=O)[O-])cc(Oc3ccccc3)c21 | i
SMILES | CBX7 inh
Cc1cccc(C)c1Nc1c(-c2ccccn2)nc2ncccn12 | 0.011
Clc1ccc2nc(-c3ccccn3)c(Nc3ccc4c(c3)OCO4)n2c1 | i
Cc1ccc(Nc2c(-c3ccccn3)nc3ccc(C)cn23)cc1 | 0.084
Cc1oc(-c2ccccc2)nc1C(=O)NCc1ccccc1Cl | i
CCC(=O)N1CCc2cc(S(=O)(=O)N(C)c3ccc(OC)cc3)ccc21 | i
COc1ccc(-c2nnc(NC(=O)c3ccc(S(=O)(=O)N4CCC(C)CC4)cc3)o2)c(OC)c1 | i
Cc1ccc(OCc2nc(C#N)c(N3CCC(C(N)=O)CC3)o2)cc1 | i
Cc1cc(NC2c3ccccc3C(=O)N2Cc2ccccc2)ccc1Br (stereo unspecified) | i

Assay outcomes deposited in PubChem by Bradner/Qi Labs at DFCI.
